HCMV inh: qHTS Assay for inhibitors of the human cytomegalovirus (HCMV) | HFF cells, HCMV-luciferase reporter, 72 h; stronger effect = lower value | activity change, negative = inhibition, % at 57.5 µM | hit rate 4.5% among 410,000 | AID 1259415, 2018; in the data active = activity change below about -60%; inconclusive = no clear call, values can overlap the other calls; inactive = above about -39%
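Compounds were evaluated in HFFs infected with an HCMV luciferase reporter virus (MOI 1 PFU/cell). Luciferase in lysates collected 72 h post infection served as the replication measure.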
HCV inh: qHTS Assay for Inhibitors of Hepatitis C Virus (HCV); hit rate 3.4% among 340,000; AID 651820, 2012; Huh7.5.1 HCVcc-Cre infection, luciferase reporter, 44 h; Potency, µM (titrated, usually from 41.8 µM), hits mostly inhibitors
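Cells seeded at 1,000/well and cultured 4 h, then compounds added followed by HCVcc-Cre virus (~0.5 moi). After 44 h further culture, luciferase substrate was added, plates held 15 min at room temperature, and luminescence read for 15 sec.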
Giardia FBPA inh: qHTS Assay for Inhibitors of Fructose-1,6-bisphosphate Aldolase from Giardia Lamblia. purified Giardia FBPA. Potency, µM (highest dose often 59.6 µM), hits mostly inhibitors. hit rate 0.71% among 290,000. AID 2451, 2010; also: nearly all actives have a fitted effect of over 55% in size
Target sequence (A8B2U2 whole entry, looked up): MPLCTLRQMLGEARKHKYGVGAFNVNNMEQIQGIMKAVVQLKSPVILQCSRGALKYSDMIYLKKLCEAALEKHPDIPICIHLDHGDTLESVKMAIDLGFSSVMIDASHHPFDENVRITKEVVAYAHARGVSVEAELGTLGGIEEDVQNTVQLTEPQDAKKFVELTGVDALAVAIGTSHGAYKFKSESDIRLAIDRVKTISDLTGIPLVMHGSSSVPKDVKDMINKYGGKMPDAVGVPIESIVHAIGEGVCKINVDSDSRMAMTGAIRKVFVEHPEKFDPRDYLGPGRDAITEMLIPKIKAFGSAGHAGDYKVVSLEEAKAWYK
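Giardia FBPA (40 nM reagent) was preincubated 10 min at RT with compound (up to 57.5 uM final), then substrate plus GAPDH/TPI/NAD/arsenate coupling system with diaphorase/resazurin was added; resorufin fluorescence (525/598 nm) was read after 20 min.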
FMDV antiviral: High Throughput Screening for Foot and Mouth Disease Virus Antivirals; hit rate 1.2% among 410,000; FMDV antiviral cell-based qHTS; Potency, µM (highest dose often 57.9 µM), actives largely listed as inhibitors; AID 1159524, 2015; calls by dose curve; tested in HEK293T cells; also: read-out not given here; nearly all actives have a fitted effect of over 45% in size
VACV mCherry inh: qHTS for Stage-Specific Inhibitors of Vaccinia Orthopoxvirus: mCherry Reporter Primary qHTS; Vaccinia virus mCherry reporter infection, fluorescence; Potency, µM (top dose mostly 36.5 µM), usual class: inhibitors; hit rate 0.63% among 310,000; calls by dose curve; tested in A549 cells; also: nearly all actives have a fitted effect of over 35% in size
VACV Venus inh: qHTS for Stage-Specific Inhibitors of Vaccinia Orthopoxvirus: Venus Reporter Primary qHTS; hit rate 0.46% among 330,000; Potency, µM (top dose mostly 36.5 µM), hits mostly inhibitors; AID 720580, 2013; Vaccinia virus Venus reporter expression, fluorescence; calls by dose curve; tested in A549 cells; also: nearly all actives have a fitted effect of over 30% in size
A number is an active result; 0 = inactive; ? = inconclusive; - = no result given; [ ] = dose if it differs, or a comment. In the library only some 7.5% were active in any assay of this set; here they are far more common. Unless noted, calls follow the shape of the dose curve; as a rule, active = well fitted curve in the direction sought with a large enough effect; inconclusive = small, poorly fitted or top-dose-only effect, or another doubt; inactive = no such curve, though single readings can be large; an effect the other way counts as inactive or inconclusive.

SMILES	HCMV inh	HCV inh	Giardia FBPA inh	FMDV antiviral	VACV mCherry inh	VACV Venus inh
Cc1ccccc1-n1nnnc1-c1ccccc1	0	0	?	0	-	-
CC(NC(=O)C1(c2cccs2)CCOCC1)c1ccccc1 (stereo not given)	0	?	0	0	0	0
COc1cccc(CN2C(=O)C(C)N(C(=O)c3ccccc3)c3ccccc32)c1 (stereo not given)	-71	?	0	?	0	0
O=C1Nc2cc(C(=O)NCCCN3CCOCC3)ccc2S/C1=C/c1cccc(Cl)c1	0	?	-	?	-	-
O=C(Nc1ccc(Cl)cc1)N1CCN(c2ccc3nnc(-c4ccccc4)n3n2)CC1	-81	-	-	0	10µM	?
Fc1ccc2[nH]c3c(N4CCN(c5ccccc5)CC4)ncnc3c2c1	-97	7.9µM	0	?	?	?
Cc1ccc(-c2cc(-c3ccccc3)cc(-c3ccccc3)[n+]2-c2ccccc2C(=O)O)cc1	-67	?	-	?	0	0
Cc1cc(C)n(-c2nc(NCCN(C)C)c3c4c(sc3n2)COC(C)(C)C4)n1	?	?	0	0	0	0
c1ccc(-c2cc(NCCN3CCCCC3)c3ccccc3n2)cc1	-100	?	0	?	?	11µM
Nc1c(S(=O)(=O)c2ccccc2)c2nc3ccccc3nc2n1/N=C/c1cccc(O)c1	-101.1	14.1µM	0	0	-	11.2µM
Nc1ccc(S(=O)(=O)Nc2nc(-c3ccccc3)cc(-c3ccccc3O)n2)cc1	0	-	-	0	0	0
COc1ccc2nc(NC(=O)c3ccc(-n4nc(C)cc4C)cc3)sc2c1	-106	0	0	0	-	0
CCSC1(SCC)N=C(N)C2(C#N)C(c3ccc(OC)c(OC)c3OC)C12C#N (stereo not given)	0	8.91µM	0	25.1µM	-	0
C/C(=N\NC(=O)C12CCC(C)(C(=O)O1)C2(C)C)c1ccccc1O (stereo not given)	-103.1	?	0	0	?	0
CCN(CC)c1ccc(S(=O)(=O)N2CCOCC2)cc1NC(=O)CN1CCc2ccccc2C1	-70	?	0	?	0	0
c1cc(CCCc2ccncc2)ccn1	0	0	-	0	-	-
COc1cccc(/C=N/NC(=O)c2c(C)nc3ccc(Cl)cn23)c1O	-99.2	2.51µM	0	0	3.16µM	?
CCC(NC(C)C)C(O)c1ccc(O)c(O)c1 (stereo not given)	0	0[8.37 µM]	2.8µM	0	0	0
O=C(CCc1nc(-c2ccc(Cl)cc2)no1)NC1CCCCC1	0	0	0	0	0	0
CC(C)NC(=O)c1cn([C@H]2CC[C@@H](NC(=O)/C=C/c3cccs3)CC2)nn1	-	-	-	0	0	0
COc1cccc(NC(=O)C2CCCN(c3nnc(-n4c(C)ccc4C)s3)C2)c1 (stereo not given)	0	-	-	0	0	0
Cc1ccc(-c2noc(C3CCN(C(=O)Nc4ccc(C#N)cc4)CC3)n2)o1	-83.7	10µM	0	0	-	-
Cc1ccc(CN2CCOc3ccc(C(C)(O)COc4ccccc4)cc3C2)o1 (stereo not given)	-	-	-	0	0	0
COC(C)(C)[C@@H](O)COc1c2ccoc2cc2oc(=O)ccc12	0	?	-	0	0	0
CCc1cccc(C)c1NC(=O)C1CCN(c2nnc(C)c3c(C)n(-c4ccccc4)nc23)CC1	0	-	-	0	0	0
SMILES	HCMV inh	HCV inh	Giardia FBPA inh	FMDV antiviral	VACV mCherry inh	VACV Venus inh
CC(=O)N[C@@H](Cc1c[nH]c2ccccc12)C(=O)NCCc1ccc(S(N)(=O)=O)cc1	0	0	0	0	0	0
Cc1ccc(C(=O)NCC(=O)OCC(=O)c2ccccc2)s1	0	0	-	0	-	-
Cc1cccc(C(=O)Nc2ccc3c(c2)nc(C)n3C)c1	-102	0	0	0	0	0
COc1c(Cl)cnn(-c2ccccc2)c1=O	0	?	0	0	0	0
COc1ccc2nc(NC(=O)C3CCN(S(=O)(=O)c4cccc5nsnc45)CC3)sc2c1	-75	?	0	7.9µM	?	?
CCCCN1C2=NCCCN2c2ccccc21	0	0	0	-	0	0
COc1ccc(CCNC(=O)c2cc(=O)c3cc(C)ccc3o2)cc1OC	?	22.4µM	0	?	-	-
Cc1cccc2c1nc(-c1ccccc1)n1cnnc21	-68.7	0	0	?	-	-
CCN(CC)c1ccc(C(=O)NC(=S)N2CCN(Cc3ccc4c(c3)OCO4)CC2)cc1	0	11.2µM	0	0	-	-
Cc1ccc(NC(=O)c2ccc3nccnc3c2)c(C)c1	-68	0	0	0	0	0
c1ccc(OCCCc2nc(-c3ccccn3)no2)cc1	-105.6	0	0	0	-	0
CCc1ccccc1-n1nnc(-c2nsc(NC(=O)c3ccc(C)c(C)c3)n2)c1C	-92.3	-	-	11.2µM	0[7.34 µM]	?
Cc1ccc(N2CCN(C(=O)c3cnn(-c4ccc(C)c(C)c4)c3C3CCNCC3)CC2)c(C)c1	-97.0	-	-	0	?	?
Cn1c(CN2CCN(S(C)(=O)=O)CC2)nc2cc([N+](=O)[O-])ccc21	-101.3	0	0	0	0	0
N=C1C(c2nc(-c3ccc(Br)cc3)cs2)=C(O)CN1NC(=O)c1ccc([N+](=O)[O-])cc1	-102	0	0	0	0	0
COc1ccccc1N1CCN(C(=O)c2ccc(-c3ccccc3)cc2)CC1	0	0	0	0	-	-
CC1(C(=O)Nc2cccc(OC(F)(F)F)c2)Cc2c(-c3cccc(C(N)=O)c3)ccnc2O1 (stereo not given)	0	-	-	0	?	0
Cc1c(C(=O)NCCc2ccccc2)oc2ccc(S(=O)(=O)N3CCOCC3)cc12	0	?	0	0	0	0
N#Cc1cccc(NC(=O)c2cncn2-c2ccccc2)c1	0	0	0	0	0	0
O=c1cc(-c2ccccc2)[nH]c2ccc(F)cc12	-62.0	0	0	0	0	?
NC(=O)C1CCN(c2nc(-c3ccc(F)cc3)cs2)CC1	0	-	-	0	-	-
CCOc1ccccc1N1CCN(C(=O)c2ccccc2)CC1	0	0	0	0	-	-
CCCCC1=NN(C(=O)c2cccnc2)C(O)(C(F)(F)F)C1 (stereo not given)	0	?	0	0	0	0
COn1c(-c2ccc(Cl)cc2)nc2ncccc21	0	0	0	0	-	-
CSc1ccc(COC(=O)c2cc([N+](=O)[O-])ccc2N2CCOCC2)cc1	-83	?	-	0	?	?
COCC(=O)N1CCC(Oc2ccc(C(=O)N3C[C@@H]4CCC[C@H]3C4)cc2)CC1	0	0	0	0	0	0
CC1(C)OB(c2cnc(C#N)nc2)OC1(C)C	-	-	-	-	0	0

Screens: PubChem, National Center for Advancing Translational Sciences (NCATS)
